This note sets out measurements from the supplement of paper PMC10681739.

In the assay the target is T1, ETS1 (UniProt P14921).
T1 sequence: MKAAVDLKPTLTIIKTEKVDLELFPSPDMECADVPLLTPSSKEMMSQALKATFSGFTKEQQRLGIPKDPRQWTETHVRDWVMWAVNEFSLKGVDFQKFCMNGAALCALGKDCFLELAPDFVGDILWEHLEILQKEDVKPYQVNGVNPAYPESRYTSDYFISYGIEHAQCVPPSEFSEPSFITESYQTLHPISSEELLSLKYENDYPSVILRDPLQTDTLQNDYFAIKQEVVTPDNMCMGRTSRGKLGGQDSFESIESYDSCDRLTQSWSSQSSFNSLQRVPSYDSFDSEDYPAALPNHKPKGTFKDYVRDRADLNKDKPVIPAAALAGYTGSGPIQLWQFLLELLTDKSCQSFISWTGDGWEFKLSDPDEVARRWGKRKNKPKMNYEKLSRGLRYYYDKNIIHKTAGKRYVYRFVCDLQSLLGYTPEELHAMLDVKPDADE
The assay can be described thus: ETS1 binding intensity (PBM fluorescence) in presence of RUNX1, normalised to ETS1-only experiment (arbitrary fluorescence units); higher = stronger binding. The settings on record: ETS1 concentration 1 nM; RUNX1 concentration 25 nM. The method, then: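 Cooperative genomic-context PBM: 36-bp genomic probes with neighbouring ETS1 and RUNX1 sites, double-stranded on Agilent 4x180k arrays. Full-length recombinant human ETS1 (1 nM) was incubated alone or with RUNX1 (25 nM) and detected with anti-ETS1 antibody plus Alexa488 secondary. Value is the median fluorescence intensity over 4 replicate spots; the ETS1+RUNX1 data were normalised to the ETS1-only data using probes without RUNX1 sites. The 36-bp variable region sits on the array probe with constant linker/primer flanks that are not printed.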
For the sequence GTGAGTCACTTCCTGACCATGTGGGTTTTTGGTACG, the ETS1 binding intensity was 937.

Take TCTCTACTTCCCATTATTTCTGTGGTTAATTTCACC: the ETS1 binding intensity was 986.

Turning to TCAGGGGAGCGAGCAGGAAGTGGTAAGATTTGATAG, the ETS1 binding intensity is 7210.

In the case of TCTAGTAAAAGAGGAAGTTCTTAACCACATTTCCAT, the ETS1 binding intensity amounted to 9250.

Regarding GGTTTCCGGGTGAAAAAAAAAAAAAAAACCACGCCA, the ETS1 binding intensity came to 529.

In the case of ACCACCCCCCGTTTCCTCCGAAGTGGTTGGTGCCTT, the ETS1 binding intensity is 494.

In the case of CCCTTGCCAGAGGAAGCCACTGCCACCGCAGAAGCA, the ETS1 binding intensity stood at 1740.

Regarding TGTCCGGGCAGGAAGGGGTGCTCTGTGGGCTTGGAG, the ETS1 binding intensity came to 1050.

Consider CCTGGTCCGGAAGCGCTGTCCCCGCCTCCCGCATAG, for which the ETS1 binding intensity was determined as 2430.

On to GTTTCAGTATTTCCTGGTGCGGCGTACCACACCTAC, for which the ETS1 binding intensity was 566.

For the sequence CAATGGATGGCCACATCCTCACCACAAACTGAGTCA, the ETS1 binding intensity was 647.

As to CCTTCCTTCCGGGGTCGGCCCCGCCCGCAAGCGCCG, the ETS1 binding intensity came out at 467.

As for TGCCGTTTCCGGGTCACCCAGGCAGCTTGTGGCGGC, the ETS1 binding intensity was found to be 478.

On to GAAATCCATCACGGATGTGGGCTTTTTGCTCTCATT, for which the ETS1 binding intensity was 1620.

On to ATCTCCACATCCTCCCCATCGACCGCATGGTTTACC, for which the ETS1 binding intensity was 653.

With CTTTAAGGAGGCGGAAAAGTTAACCGCGATGGGCAG, the ETS1 binding intensity is 1430.

Take AAGATGCCCCCTTCCGCTGGAAAGCGGTAATGCCCA: the ETS1 binding intensity is 705.

In the case of TTTATCCTTATTTCCTGGCTTCGCCCACAAGCACAG, the ETS1 binding intensity was determined as 625.

As for GTCACAGGAAAGAAGGAGCCTCGCCTTAACCGCACC, the ETS1 binding intensity is 2930.

In the case of CAGCAAAAGGCAGGATGTGGTTAAAACTGTGCTCTG, the ETS1 binding intensity amounted to 29000.

As to AGACAGGAGTTCAGGAAGCTGCGGTCTAGATTATGT, the ETS1 binding intensity was determined as 6250.

Turning to ACAGGAAGAGATATTATATCTCCCTGCGGTTGGTTT, the ETS1 binding intensity worked out at 2430.

Take GCCGCGCGGAAGCCTCCGCCCTGTGGTTTTGGAGCC: the ETS1 binding intensity came out at 993.

For GCTGCAGCAGGCGGGAAGTCTGCGGTTCGCGGGCTC, the ETS1 binding intensity came to 6590.

On to GAGGAAAAAGGAAACAGAAACTCCGCAACTTGCGCC, for which the ETS1 binding intensity was found to be 411.

For CCGCCACCGGAAGCGCCCTCCTAATCCCCGCAGCGC, the ETS1 binding intensity is 6170.

On to CCTCAATTTCCTGGCCAGAGAAACCACTGCCTCTCA, for which the ETS1 binding intensity came to 526.

On to CAGTGCCAGCCGGAACTTGTGGTTCGGACCGTGGGT, for which the ETS1 binding intensity came out at 2100.

As for AGCTGCAGTTGGGCAGGAAACCACAATGTCGAAGAC, the ETS1 binding intensity came to 5770.

As to TGGCTGCCACTGAGAGGATGTGGTGACAGAGGTGGG, the ETS1 binding intensity stood at 4350.

For the sequence AGGCTTCCTGTTTTATCTCGTGTGTGTGGTGCACCA, the ETS1 binding intensity is 565.

On to GCGCAAGGCGCTTCCTCCCCCGCAGCGCGAGCCCCA, for which the ETS1 binding intensity is 435.

As for GCAGCTCTGGCAGGATGCGGTTAAATATGTAGCCAC, the ETS1 binding intensity amounted to 12800.

Turning to CTGCTGCCGCGAACAGGAAACCACTACAATCAGGAG, the ETS1 binding intensity came to 4530.

Consider TGGAGTGGAGGAAGTGGTGTTACCACAGCTCAGAGG, for which the ETS1 binding intensity turned out to be 2680.

Take GCAGTGCAGGAAGTGCTTTGTGTGGTACAATCCCAA: the ETS1 binding intensity worked out at 2110.

In the case of CGGGGGCCAGGCTTCCTGTGGTGGGAGCGGCAGGCC, the ETS1 binding intensity stood at 477.

Take AGGACCGGAAGTGCCCGAGGGCGGCCGCAGAACGGT: the ETS1 binding intensity turned out to be 16700.

As for GGCTTGCCAAGAGGAAATTTGAAGCCACAATAACAT, the ETS1 binding intensity is 951.

On to GGCCGACGGGAAGTGTAGTCCGGCCTGCGGTCCGGG, for which the ETS1 binding intensity turned out to be 1910.
